Source: PubChem BioAssay (National Center for Advancing Translational Sciences (NCATS))
Compounds with a hit are over-represented: about 3.3% of the library has one in this group of screens.
Sm TGR block: S. mansoni TGR enzyme inhibition | 360,000 compounds, 3% hits | Potency, µM (series often up to 114 µM), hits mostly inhibitors | Q962Y6 | purified TGR, DTNB reduction, TNB absorbance 405 nm; further: nearly all actives have a fitted effect of over 60% in size
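First, TGR (20 nM dispensed) and NADPH were mixed with compound. Second, a 15 min room-temperature incubation followed. Third, further NADPH and then DTNB were added to start the reaction. Finally, TNB absorbance was monitored kinetically.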
AmpC inh no detg: inhibitors of E. coli AmpC beta-lactamase without detergent; Potency, µM (series often up to 57.1 µM), most hits filed as inhibitors; P00811; AID 485341; AmpC nitrocefin hydrolysis, absorbance 480 nm, 0.0001% Triton; 330,000 compounds, 0.52% hits; further: nearly all actives have a fitted effect of over 20% in size
Target sequence (P00811 whole entry, looked up): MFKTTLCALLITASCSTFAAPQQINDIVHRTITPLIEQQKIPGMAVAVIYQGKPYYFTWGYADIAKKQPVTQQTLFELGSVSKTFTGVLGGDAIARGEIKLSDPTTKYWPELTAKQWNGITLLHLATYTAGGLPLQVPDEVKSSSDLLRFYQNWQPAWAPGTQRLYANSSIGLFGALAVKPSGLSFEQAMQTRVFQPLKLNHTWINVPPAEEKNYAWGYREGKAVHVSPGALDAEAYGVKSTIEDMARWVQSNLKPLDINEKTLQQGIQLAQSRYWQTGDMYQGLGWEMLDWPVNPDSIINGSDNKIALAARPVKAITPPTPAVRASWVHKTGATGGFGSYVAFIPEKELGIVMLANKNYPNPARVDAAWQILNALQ
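AmpC (5.3 nM in the dispensed reagent) in 20 mM phosphate pH 7.0 with 0.01% (detergent screen) or 0.0001% Triton X-100 was preincubated with compounds for 15 min at room temperature. Nitrocefin was then added from an 800 uM solution, and hydrolysis was followed at 480 nm.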
AmpC detergent: blocks E. coli AmpC beta-lactamase in detergent assay; AID 485294; AmpC hydrolysis of nitrocefin, absorbance 480 nm, 0.01% Triton; 370,000 compounds, 0.041% hits; P00811; Potency, µM (doses to about 114 µM), actives largely listed as inhibitors; further: nearly all actives have a fitted effect of over 25% in size
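20 mM phosphate pH 7.0 + 0.01% (detergent screen) or 0.0001% Triton X-100; 5.3 nM AmpC reagent; cpd preinc 15 min RT; nitrocefin (800 uM stock) to start; A480 q20 s × 4 min; Activity was normalised to no-enzyme and no-compound control wells.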
Of the large screens only hits and unclear results are named; the others gave an inactive call; ! = not confirmed by another sample. The call rests on the fitted dose curve; in most records, active means well fitted curve in the direction sought with a large enough effect; inconclusive means small, poorly fitted or top-dose-only effect, or another doubt; inactive means no such curve, though single readings can be large; an effect the other way counts as inactive or inconclusive.

COc1ccccc1CNC(=O)[C@H](NC(=O)C1CCN(C(=O)[C@@H](N)CCSC)CC1)C(C)C	none
S=C(Nc1ccccc1)Nc1ccc2cn[nH]c2c1	Sm TGR block inconclusive
Cc1[nH]c2ccccc2c1C(c1ccncc1)N1CCCCC1 (stereo unspecified)	Sm TGR block 1.78µM
COc1ccc2[nH]c(=O)c(C(c3nnnn3CC3CCCO3)N3CCc4ccccc4C3)cc2c1 (stereo unspecified)	Sm TGR block inconclusive
COc1ccc(CCc2nnc(CCC(=O)NCc3cnc4ccccn34)o2)cc1	none
CCC(C)(C)n1nnnc1C(c1cc2ccc(OC)cc2[nH]c1=O)N1CCCCC1 (stereo unspecified)	none
CCN(C(=O)COC(=O)c1cccs1)c1c(N)n(Cc2ccccc2)c(=O)[nH]c1=O	none
CC(C)c1ccc(S(=O)(=O)/N=C2\C=C(NS(=O)(=O)c3ccccc3)C(=O)c3ccccc32)cc1	Sm TGR block inconclusive
Cc1nc(SCC(=O)Nc2c(C)n(C)n(-c3ccccc3)c2=O)c(C#N)c(C)c1C	AmpC detergent inconclusive
O=C(NC(=S)Nc1ccc(CN2CCCCC2)cc1)c1ccco1	none (no result: Sm TGR block)
COc1cc(NC(=S)NCCCN2CCOCC2)c(OC)cc1NC(=O)c1ccco1	Sm TGR block inconclusive
Cc1ccc(-n2ncc3c(NCc4ccco4)ncnc32)cc1C	none
CCOC(=O)c1c(C)oc2nc(C)nc(NCCc3ccc(OC)c(OC)c3)c12	none (no result: AmpC inh no detg)
CCOc1ccc(N(C(=O)c2cc3ccccc3oc2=O)C2C=CS(=O)(=O)C2)cc1 (stereo unspecified)	none
CCN(CC)CCNc1oc(-c2ccccc2)nc1S(=O)(=O)c1ccccc1	none (no result: Sm TGR block, AmpC detergent)
Cc1ccc(NC(=O)c2ncn(-c3ccccc3)n2)cc1Cl	none (no result: AmpC inh no detg)
CCC(C)(C)n1nnnc1C(c1cc2cc(C)cc(C)c2[nH]c1=O)N1CCN(Cc2ccc3c(c2)OCO3)CC1 (stereo unspecified)	Sm TGR block inconclusive
COc1ccc(NC(=O)Nc2ccc(Br)cn2)cc1	none
Cc1c(C)c2c(c(C)c1O)CCC(C)(C(=O)O)O2 (stereo unspecified)	AmpC detergent inconclusive
CC(C)CN(c1ccccc1)S(=O)(=O)c1nnc(NC(=O)c2ccco2)s1	Sm TGR block 35.5µM!
C=CCOC(=O)C1=C(C)NC(=S)C(C#N)(CC=C)C1c1ccccc1Cl (stereo unspecified)	none
COc1ccc(S(=O)(=O)N2CCOC2CNC(=O)C(=O)NCc2ccco2)cc1 (stereo unspecified)	Sm TGR block inconclusive
Cc1cc(C)c2[nH]c(=O)c(C(c3nnnn3CC3CCCO3)N3CCCC(C)C3)cc2c1 (stereo unspecified)	Sm TGR block 13µM
FC(F)(F)c1ccc(C2[C@H]3CN(Cc4ccc(-c5ccccc5)cc4)[C@H](c4ccccc4)C34CC2(c2ccccc2)C4)cc1 (stereo partly specified)	Sm TGR block 50µM
CCc1ccc(NC(=O)C2(C)Cc3ccccc3C(=O)O2)cc1 (stereo unspecified)	none
Cc1cc(C)c2[nH]c(=O)c(C(c3nnnn3CC3CCCO3)N3CCC(C)CC3)cc2c1 (stereo unspecified)	Sm TGR block 14µM, AmpC detergent inconclusive
Oc1c(Br)cc(Br)cc1-c1nc2ccccc2s1	Sm TGR block 45µM (no result: AmpC inh no detg)
Cc1ccc2[nH]c(=O)c(C(c3nnnn3CC3CCCO3)N3CCc4ccccc4C3)cc2c1 (stereo unspecified)	Sm TGR block 25µM, AmpC detergent inconclusive
O=[N+]([O-])c1ncn(Cc2c(Cl)cccc2Cl)n1	AmpC detergent inconclusive
COc1cc(C2C(C#N)=C(N)N(c3cccnc3)C3=C2C(=O)CCC3)ccc1O (stereo unspecified)	none
CCOC(=O)CSC1=NC(=O)/C(=C\c2ccc(OC(C)=O)cc2)S1	Sm TGR block 8.91µM
CCOc1ccc2c(c1)c(N=O)c(O)n2C	none
COc1cc(C2C(C#N)=C(N)N(c3ccc(F)cc3)C3=C2S(=O)(=O)CC3)ccc1O (stereo unspecified)	Sm TGR block 45µM
CCOC(=O)COc1ccc(Br)cc1/C=C1\SC(N)=NC1=O	none
O=C(NC(=S)Nc1ccc(N2CCOCC2)cc1)c1ccco1	Sm TGR block 40µM, AmpC detergent inconclusive
COc1cccc(CN(C)C(=O)C(Cc2ccccc2)NC(=O)c2ccccc2)c1OC (stereo unspecified)	AmpC detergent inconclusive
CC1=C(C#N)C(=O)NC(=O)/C1=C/c1ccc(-c2ccc(S(N)(=O)=O)cc2)o1	Sm TGR block 8.91µM
COC/C=C/C1=CC2=CC(=O)C(C)(OC(=O)c3cnc4ccccc4n3)C(=O)C2=CN1CCN1CCOCC1 (stereo unspecified)	Sm TGR block 14.1µM
COc1ccccc1N1C(=O)CC(N2CCN(c3ccc(F)cc3)CC2)C1=O (stereo unspecified)	Sm TGR block 44.7µM, AmpC detergent inconclusive
CCC(c1nnnn1CCc1ccccc1)N(Cc1ccco1)Cc1cc2cc(C)cc(C)c2[nH]c1=O (stereo unspecified)	Sm TGR block 56.2µM, AmpC detergent inconclusive
CCOc1ccc(N2C(=O)CC(N3CCN(C(=O)CN4CCCC4)CC3)C2=O)cc1 (stereo unspecified)	Sm TGR block 35.5µM, AmpC detergent inconclusive
O=C(O)c1cccc(NC(=S)NC(=O)c2ccc(-c3ccccc3)cc2)c1	none (no result: Sm TGR block)
CC(C)NC(=O)C(C)N1CCN(S(=O)(=O)c2ccc3ccccc3c2)CC1 (stereo unspecified)	none
CN(c1ccccc1)S(=O)(=O)c1nnc(NC(=O)c2ccco2)s1	none
Fc1ccc2nc3[nH]c4ccccc4c3nc2c1	none
CCC(C)(C)n1nnnc1C(c1cc(OC)c(OC)c(OC)c1)N1CCN(c2ccccc2)CC1 (stereo unspecified)	none
Cc1ccc(C2=NCCn3nc4cc([N+](=O)[O-])ccc4c32)cc1	Sm TGR block 40µM
CC(C)(C)c1ccc(C(=O)NNc2cc(N3CCCCC3)nc(N3CCCCC3)n2)cc1	AmpC inh no detg 0.159µM
CCCn1c(SCC(=O)Nc2ccccc2N2CCCCC2)nc2c1c(=O)n(C)c(=O)n2C	none
CCc1cccc(NC(c2ccccc2)c2nnc(-c3ccccc3F)o2)c1 (stereo unspecified)	none (no result: AmpC inh no detg)
Cc1cccc(-n2ncc3c(NCc4ccco4)ncnc32)c1	Sm TGR block 45µM, AmpC detergent inconclusive
C=CCNC(=S)Nc1cccc(NC(=S)NCC=C)c1	Sm TGR block inconclusive
COc1ccccc1CCC(=O)Nc1cc(S(=O)(=O)N2CCCCC2)ccc1N1CCN(C)CC1	none
CC(=O)C1=C(C)Nc2ncnn2C1c1ccc(C)cc1 (stereo unspecified)	none
COCCCNC(=O)CSC1=Nc2ccccc2C2=NC(CCC(=O)NCc3ccccc3OC)C(=O)N12 (stereo unspecified)	none (no result: AmpC inh no detg)
CCC1(C)Cc2nc(Cl)c(C#N)cc2CO1 (stereo unspecified)	Sm TGR block inconclusive
COc1cccc(-c2nc3ccccc3s2)c1O	none (no result: Sm TGR block)
Cc1ccc(C2CC(=O)C(C=NCCN3CCN(C(=O)Cc4ccccc4)CC3)=C(O)C2)cc1 (stereo unspecified)	Sm TGR block 22.4µM
O=C(O)C1CC(=O)N(Cc2cccs2)C1 (stereo unspecified)	none
CCOc1ccc(CNC(=O)c2ccc3c(c2)nc2n3CCC(C)C2)cc1OC (stereo unspecified)	none (no result: AmpC inh no detg)
COc1ccccc1/C=C\C=N\n1c(-c2ccc(Cl)cc2Cl)n[nH]c1=S	AmpC detergent inconclusive
